# Laboratory results as given in PubChem BioAssay (NCI).
# About 79,000 compounds went through this panel and 15% of them were active in at least one assay; those are over-represented in the sample as a whole. Unmarked numbers belong to inactive results. Calls of active or inactive are those of the source. No stated cut-off is given here; in the data, active means growth inhibition above about 70%; inactive means the rest.
# Assays:
# [1] = NCI Yeast Anticancer Drug Screen. Data for the rad52 strain (AID 147);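 further: 0% = growth of vehicle-treated control cultures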; details: S. cerevisiae rad52 mutant growth inhibition, active compounds read high
# In short: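 Compounds are applied to a genetically defined yeast strain lacking normal DNA damage repair, and inhibition of growth is expressed relative to cultures given vehicle only.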
# [2] = NCI Yeast Anticancer Drug Screen. Data for the wt1 strain (AID 149);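 further: 0% = growth of vehicle-treated wt1 cultures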; details: S. cerevisiae wt1 strain (SPY 50644) growth inhibition, active compounds read high
# In short: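 Yeast wt1 strain exposed to compounds; growth inhibition measured relative to vehicle-treated controls.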
# [3] = NCI Yeast Anticancer Drug Screen. Data for the rad50EPP+ strain (AID 151);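 further: 0% = growth of vehicle-treated control cultures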; details: S. cerevisiae rad50 mutant strain, active compounds read high
# In short: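 Compounds were applied to the rad50EPP+ yeast strain, which bears a defined DNA repair alteration, and growth inhibition was determined relative to vehicle-treated cultures.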
# [4] = NCI Yeast Anticancer Drug Screen. Data for the mgt1 strain (AID 153); details: S. cerevisiae mgt1 mutant growth inhibition, active compounds read high
# In short: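 Strain: mgt1 yeast, one of a set carrying defined DNA damage repair or cell cycle control alterations. Compound-treated growth compared with vehicle.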
# [5] = NCI Yeast Anticancer Drug Screen. Data for the rad50 strain (AID 155);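 further: 0% = growth of vehicle-only cultures of the same strain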; details: S. cerevisiae rad50 strain growth inhibition, active compounds read high
# In short: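 Yeast carrying a defined DNA repair defect were exposed to test compounds, and growth was compared with vehicle-treated controls to give percent inhibition.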
# [6] = NCI Yeast Anticancer Drug Screen. Data for the mec2-1 strain (AID 157); details: S. cerevisiae mec2-1 strain, active compounds read high
# In short: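 Strain: mec2-1 (DNA repair/cell cycle alteration). Compound exposure, then growth measured; inhibition expressed relative to vehicle.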
# [7] = NCI Yeast Anticancer Drug Screen. Data for the rad14 strain (AID 159);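 further: 0% = growth of vehicle-treated control cultures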; details: S. cerevisiae rad14 strain growth inhibition, active compounds read high
# In short: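 Yeast cells carrying a defined DNA-repair defect were exposed to compounds, and growth inhibition was calculated relative to vehicle-treated control cultures.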
# [8] = NCI Yeast Anticancer Drug Screen. Data for the sgs1 mgt1 strain (AID 161);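 further: 0% = growth of cultures given vehicle only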; details: S. cerevisiae sgs1 mgt1 strain, active compounds read high
# In short: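 Mutant yeast exposed to compound; growth scored against vehicle-only wells.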
# [9] = NCI Yeast Anticancer Drug Screen. Data for the CLN2oe strain (AID 163);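 further: 0% = growth of vehicle-only control cultures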; details: S. cerevisiae CLN2oe strain, active compounds read high
# In short: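 Growth of a genetically modified yeast strain is measured after compound exposure and compared with cultures given vehicle alone.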
# [10] = NCI Yeast Anticancer Drug Screen. Data for the cln2 rad14 strain (AID 165);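 further: 0% = growth equal to vehicle treated cultures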; details: S. cerevisiae cln2 rad14 strain, active compounds read high
# In short: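 Compounds are applied to the cln2 rad14 yeast strain, and growth is then compared with that of vehicle-treated cultures to give inhibition.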
# [11] = NCI Yeast Anticancer Drug Screen. Data for the bub3 strain (AID 167); details: S. cerevisiae bub3 mutant strain, active compounds read high
# In short: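 Compounds were applied to a genetically altered yeast strain carrying a cell-cycle control defect. Growth inhibition was scored against vehicle-treated controls.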
# [12] = NCI Yeast Anticancer Drug Screen. Data for the wt2 strain (AID 169);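 further: 0% = growth of vehicle-treated yeast cultures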; details: S. cerevisiae wt2 strain growth inhibition, active compounds read high
# In short: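 This strain belongs to a panel of yeast strains with defined genetic alterations in DNA damage repair or cell cycle control. Compounds are applied, and growth inhibition is measured against vehicle-treated cultures.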
# [13] = NCI Yeast Anticancer Drug Screen. Data for the mlh1 strain (AID 171);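 further: 0% = growth of vehicle-treated control cultures of the same strain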; details: S. cerevisiae mlh1 strain growth inhibition, active compounds read high
# In short: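 Growth of the mutant yeast strain after compound exposure, expressed as inhibition relative to vehicle-only controls.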
# [14] = NCI Yeast Anticancer Drug Screen. Data for the sgs1 strain (AID 173);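 further: 0% = growth of vehicle-only control cultures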; details: S. cerevisiae sgs1 mutant, active compounds read high
# In short: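 Growth of a yeast strain bearing a defined genetic alteration is measured after compound treatment. Inhibition is expressed relative to vehicle-only controls.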
# [15] = NCI Yeast Anticancer Drug Screen. Data for the mlh1 rad18 strain (AID 175); details: S. cerevisiae mlh1 rad18 strain growth inhibition, active compounds read high
# In short: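 Read-out is yeast growth inhibition, calculated against vehicle-only controls. The compound was applied to a strain engineered with DNA damage repair alterations.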
# [16] = NCI Yeast Anticancer Drug Screen. Data for the rad18 strain (AID 177); details: S. cerevisiae rad18 mutant growth inhibition, active compounds read high
# In short: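 Growth of the mutant yeast strain after compound exposure, normalised to vehicle-only cultures.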
# [17] = at 5.0 µM (retest, dose inferred, filed as 0.5)
# [18] = at 50.0 µM (retest, dose inferred, filed as 5.0)
structure (smiles),measurement,setting,value
Cc1cc(=O)oc2c(C)c3occc(=O)c3cc12,growth inhibition,[1]; at 1.2 µM,1%
same,growth inhibition,[1]; at 3.7 µM,2%
same,growth inhibition,[1]; at 11.0 µM,17%
same,growth inhibition,[1]; at 33.0 µM,48%
same,growth inhibition,[1]; at 100.0 µM,86% (active)
same,growth inhibition,[2]; at 1.2 µM,4%
same,growth inhibition,[2]; at 3.7 µM,-2%
same,growth inhibition,[2]; at 11.0 µM,0%
same,growth inhibition,[2]; at 33.0 µM,5%
same,growth inhibition,[2]; at 100.0 µM,23%
same,growth inhibition,[3]; at 1.2 µM,-1%
same,growth inhibition,[3]; at 3.7 µM,-1%
same,growth inhibition,[3]; at 11.0 µM,4%
same,growth inhibition,[3]; at 33.0 µM,29%
same,growth inhibition,[3]; at 100.0 µM,67%
same,growth inhibition,[4]; at 1.2 µM,-5%
same,growth inhibition,[4]; at 3.7 µM,3%
same,growth inhibition,[4]; at 11.0 µM,-11%
same,growth inhibition,[4]; at 33.0 µM,-10%
same,growth inhibition,[4]; at 100.0 µM,44%
same,growth inhibition,[5]; at 1.2 µM,-1%
same,growth inhibition,[5]; at 3.7 µM,2%
same,growth inhibition,[5]; [17],24%
same,growth inhibition,[5]; at 11.0 µM,18%
same,growth inhibition,[5]; at 33.0 µM,59%
same,growth inhibition,[5]; [18],67%
same,growth inhibition,[5]; at 50.0 µM,94.3% (active)
same,growth inhibition,[5]; at 100.0 µM,84% (active)
same,growth inhibition,[6]; at 1.2 µM,-2%
same,growth inhibition,[6]; at 3.7 µM,0%
same,growth inhibition,[6]; [17],-6%
same,growth inhibition,[6]; at 11.0 µM,4%
same,growth inhibition,[6]; at 33.0 µM,14%
same,growth inhibition,[6]; [18],21%
same,growth inhibition,[6]; at 50.0 µM,67.2%
same,growth inhibition,[6]; at 100.0 µM,40%
same,growth inhibition,[7]; at 1.2 µM,2%
same,growth inhibition,[7]; at 3.7 µM,2%
same,growth inhibition,[7]; at 11.0 µM,1%
same,growth inhibition,[7]; at 33.0 µM,9%
same,growth inhibition,[7]; at 100.0 µM,28%
same,growth inhibition,[8]; [17],-10%
same,growth inhibition,[8]; [18],8%
same,growth inhibition,[8]; at 50.0 µM,74.4% (active)
same,growth inhibition,[9]; at 1.2 µM,-2%
same,growth inhibition,[9]; at 3.7 µM,-1%
same,growth inhibition,[9]; at 11.0 µM,9%
same,growth inhibition,[9]; at 33.0 µM,6%
same,growth inhibition,[9]; at 100.0 µM,29%
same,growth inhibition,[10]; [17],-17%
same,growth inhibition,[10]; [18],15%
same,growth inhibition,[10]; at 50.0 µM,43.8%
same,growth inhibition,[11]; at 1.2 µM,-1%
same,growth inhibition,[11]; at 3.7 µM,-1%
same,growth inhibition,[11]; [17],12%
same,growth inhibition,[11]; at 11.0 µM,3%
same,growth inhibition,[11]; at 33.0 µM,5%
same,growth inhibition,[11]; [18],19%
same,growth inhibition,[11]; at 50.0 µM,78% (active)
same,growth inhibition,[11]; at 100.0 µM,15%
same,growth inhibition,[12]; at 1.2 µM,-1%
same,growth inhibition,[12]; at 3.7 µM,-2%
same,growth inhibition,[12]; at 11.0 µM,1%
same,growth inhibition,[12]; at 33.0 µM,10%
same,growth inhibition,[12]; at 100.0 µM,32%
same,growth inhibition,[13]; at 1.2 µM,-1%
same,growth inhibition,[13]; at 3.7 µM,4%
same,growth inhibition,[13]; at 11.0 µM,2%
same,growth inhibition,[13]; at 33.0 µM,11%
same,growth inhibition,[13]; at 100.0 µM,48%
same,growth inhibition,[14]; at 1.2 µM,0%
same,growth inhibition,[14]; at 3.7 µM,-2%
same,growth inhibition,[14]; at 11.0 µM,0%
same,growth inhibition,[14]; at 33.0 µM,6%
same,growth inhibition,[14]; at 100.0 µM,34%
same,growth inhibition,[15]; [17],11%
same,growth inhibition,[15]; [18],21%
same,growth inhibition,[15]; at 50.0 µM,63.1%
same,growth inhibition,[16]; at 1.2 µM,-1%
same,growth inhibition,[16]; at 3.7 µM,-4%
same,growth inhibition,[16]; at 11.0 µM,-2%
same,growth inhibition,[16]; at 33.0 µM,7%
same,growth inhibition,[16]; at 100.0 µM,40%
O=Cc1ccc2c(c1)C(=O)c1ccccc1C2=O,growth inhibition,[1]; at 1.2 µM,4%
same,growth inhibition,[1]; at 3.7 µM,11%
same,growth inhibition,[1]; at 11.0 µM,33%
same,growth inhibition,[1]; at 33.0 µM,79% (active)
same,growth inhibition,[1]; at 100.0 µM,92% (active)
same,growth inhibition,[2]; at 1.2 µM,1%
same,growth inhibition,[2]; at 3.7 µM,-1%
same,growth inhibition,[2]; at 11.0 µM,7%
same,growth inhibition,[2]; at 33.0 µM,18%
same,growth inhibition,[2]; at 100.0 µM,31%
same,growth inhibition,[3]; at 1.2 µM,0%
same,growth inhibition,[3]; at 3.7 µM,5%
same,growth inhibition,[3]; at 11.0 µM,33%
same,growth inhibition,[3]; at 33.0 µM,73% (active)
same,growth inhibition,[3]; at 100.0 µM,83% (active)
same,growth inhibition,[4]; at 1.2 µM,0%
same,growth inhibition,[4]; at 3.7 µM,9%
same,growth inhibition,[4]; at 11.0 µM,9%
same,growth inhibition,[4]; at 33.0 µM,33%
same,growth inhibition,[4]; at 100.0 µM,55%
same,growth inhibition,[5]; at 1.2 µM,2%
same,growth inhibition,[5]; at 3.7 µM,16%
same,growth inhibition,[5]; [17],-11%
same,growth inhibition,[5]; at 11.0 µM,44%
same,growth inhibition,[5]; at 33.0 µM,80% (active)
same,growth inhibition,[5]; [18],57%
same,growth inhibition,[5]; at 50.0 µM,77.6% (active)
same,growth inhibition,[5]; at 100.0 µM,91% (active)
same,growth inhibition,[6]; at 1.2 µM,0%
same,growth inhibition,[6]; at 3.7 µM,7%
same,growth inhibition,[6]; [17],6%
same,growth inhibition,[6]; at 11.0 µM,12%
same,growth inhibition,[6]; at 33.0 µM,21%
same,growth inhibition,[6]; [18],21%
same,growth inhibition,[6]; at 50.0 µM,30.8%
same,growth inhibition,[6]; at 100.0 µM,34%
same,growth inhibition,[7]; at 1.2 µM,0%
same,growth inhibition,[7]; at 3.7 µM,-3%
same,growth inhibition,[7]; at 11.0 µM,10%
same,growth inhibition,[7]; at 33.0 µM,23%
same,growth inhibition,[7]; at 100.0 µM,37%
same,growth inhibition,[8]; [17],5%
same,growth inhibition,[8]; [18],8%
same,growth inhibition,[8]; at 50.0 µM,39.5%
same,growth inhibition,[9]; at 1.2 µM,-3%
same,growth inhibition,[9]; at 3.7 µM,-1%
same,growth inhibition,[9]; at 11.0 µM,13%
same,growth inhibition,[9]; at 33.0 µM,25%
same,growth inhibition,[9]; at 100.0 µM,22%
same,growth inhibition,[10]; [17],-21%
same,growth inhibition,[10]; [18],16%
same,growth inhibition,[10]; at 50.0 µM,35.9%
same,growth inhibition,[11]; at 1.2 µM,-1%
same,growth inhibition,[11]; at 3.7 µM,-7%
same,growth inhibition,[11]; [17],-3%
same,growth inhibition,[11]; at 11.0 µM,8%
same,growth inhibition,[11]; at 33.0 µM,9%
same,growth inhibition,[11]; [18],8%
same,growth inhibition,[11]; at 50.0 µM,36.6%
same,growth inhibition,[11]; at 100.0 µM,7%
same,growth inhibition,[12]; at 1.2 µM,0%
same,growth inhibition,[12]; at 3.7 µM,4%
same,growth inhibition,[12]; at 11.0 µM,14%
same,growth inhibition,[12]; at 33.0 µM,32%
same,growth inhibition,[12]; at 100.0 µM,51%
same,growth inhibition,[13]; at 1.2 µM,2%
same,growth inhibition,[13]; at 3.7 µM,1%
same,growth inhibition,[13]; at 11.0 µM,10%
same,growth inhibition,[13]; at 33.0 µM,44%
same,growth inhibition,[13]; at 100.0 µM,82% (active)
same,growth inhibition,[14]; at 1.2 µM,-3%
same,growth inhibition,[14]; at 3.7 µM,-3%
same,growth inhibition,[14]; at 11.0 µM,8%
same,growth inhibition,[14]; at 33.0 µM,38%
same,growth inhibition,[14]; at 100.0 µM,56%
same,growth inhibition,[15]; [17],10%
same,growth inhibition,[15]; [18],61%
same,growth inhibition,[15]; at 50.0 µM,67.8%
same,growth inhibition,[16]; at 1.2 µM,-1%
same,growth inhibition,[16]; at 3.7 µM,0%
same,growth inhibition,[16]; at 11.0 µM,14%
same,growth inhibition,[16]; at 33.0 µM,61%
same,growth inhibition,[16]; at 100.0 µM,81% (active)
